Test results as given in PubChem BioAssay (NCATS).
Inconclusive results are not listed. Where a call stands in place of a potency, no number is given. Calls of active or inactive are those of the source. Calls come from the whole dose curve; as a rule, active = well fitted cell-killing curve with a large enough effect; inconclusive = small, poorly fitted or top-dose-only effect; inactive = flat fitted curve, though single readings scatter.

Assays:
[1] = Cell Viability - LYMP2-009 (AID 968); note: series mostly up to about 92 µM; nearly all actives have a fitted effect of over 55% in size
[2] = Cell Viability - LYMP2-011 (AID 969);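 note: cells exposed to compound for 24 hours; nearly all actives have a fitted effect of over 60% in size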
In short: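 Luminescent ATP read-out (CellTiter-Glo, 30 min RT) after 24 hr compound exposure at 37 C in human lymphoblastoid cells, 2500 cells/well. Decreasing ATP indicates cytotoxicity; AC50 from standard Hill fit.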

[3] = Cell Viability - LYMP2-013 (AID 970); note: series mostly up to about 92 µM; nearly all actives have a fitted effect of over 55% in size
In short: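 CellTiter-Glo luminescence (cellular ATP) read after 30 min at RT. Cells: human lymphoblastoid line, 2500/well, 24 hr compound exposure at 37 C. Tetraoctylammonium bromide positive control; AC50 via standard Hill fit of qHTS titrations.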

[4] = Cell Viability - LYMP2-015 (AID 971); note: nearly all actives have a fitted effect of over 55% in size
In short: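 qHTS cytotoxicity: 2500 cells/well, 5 hr 37 C, compound 24 hr 37 C, CellTiter-Glo 30 min RT, luminescence. Loss of ATP = toxicity; AC50 via standard Hill fit.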

[5] = Cell Viability - LYMP2-017 (AID 972);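 note: series mostly up to about 92 µM; cells exposed to compound for 24 hours at 37 °C; nearly all actives have a fitted effect of over 55% in size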
In short: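 Luminescent ATP read-out (CellTiter-Glo, 30 min RT) reports viable cell number. Cells: human lymphoblastoid line, 2500 per well, 5 hr preincubation, 24 hr compound exposure at 37 C. AC50 is derived from qHTS concentration-response data using the standard Hill model.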

[6] = Cell Viability - LYMP2-019 (AID 973); note: nearly all actives have a fitted effect of over 55% in size
In short: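 qHTS, 1536-well; 2500 cells/well; 5 hr pre-incubation, 24 hr compound exposure, 37 C; CellTiter-Glo added, 30 min RT; luminescence read; AC50 via standard Hill equation.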

[7] = Cell Viability - LYMP2-021 (AID 974)
In short: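 ATP luminescence (CellTiter-Glo, 30 min RT) after 24 h compound exposure at 37 C; 2500 human lymphoblastoid cells/well, 5 h settle beforehand. Cytotoxicity = concentration-dependent ATP drop, AC50 by Hill fit.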

[8] = Cell Viability - LYMP2-023 (AID 975)
In short: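 CellTiter-Glo luminescence after 30 min at room temperature; decrease in intracellular ATP reflects toxicity. Cells: human lymphoblastoid line, 2500/well, 24 hr compound exposure at 37 C. AC50 fitted to standard Hill equation from concentration-response.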

[9] = Cell Viability - LYMP2-025 (AID 976); note: series mostly up to about 92 µM
In short: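 CellTiter-Glo luminescence (cellular ATP) after 24 h compound exposure at 37 C; LYMP2-025 human lymphoblastoid cells, 2500/well, complete medium. Tetraoctylammonium bromide positive control. AC50 by Hill equation fit of qHTS concentration-response.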

[10] = Cell Viability - LYMP2-002 (AID 977); note: series mostly up to about 92 µM
In short: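 In this qHTS viability screen, 2500 human lymphoblastoid cells per well receive compound for 24 hr at 37 C, and luciferase-based ATP luminescence gives the viability signal. Tetraoctylammonium bromide serves as positive control.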

[11] = Cell Viability - LYMP2-006 (AID 978);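 note: series mostly up to about 92 µM; cells exposed to compound for 24 hours; nearly all actives have a fitted effect of over 60% in size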
In short: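 Concentration-dependent loss of intracellular ATP in a human lymphoblastoid line after 24 hr treatment at 37 C was measured by CellTiter-Glo luminescence, with AC50 values obtained from standard Hill-equation modelling.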

[12] = Cell Viability - LYMP2-007 (AID 979);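 note: cells exposed to compound for 24 h before reading; nearly all actives have a fitted effect of over 60% in size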
In short: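 qHTS cytotoxicity: 2500 cells/well, 5 hr 37 C settle, compound 24 hr 37 C, CellTiter-Glo 30 min RT, luminescence. Decrease in ATP = toxicity. AC50 by standard Hill equation; tetraoctylammonium bromide positive control.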

[13] = Cell Viability - LYMP2-008 (AID 980); note: nearly all actives have a fitted effect of over 60% in size
In short: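 Luminescent ATP read-out (CellTiter-Glo, 30 min RT) after 24 hr compound exposure at 37 C of human lymphoblastoid cells in complete medium. Decrease in ATP taken as cytotoxicity; AC50 derived by standard Hill fit of qHTS concentration-response data.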

[14] = Cell Viability - LYMP2-010 (AID 981); note: potency is the fitted concentration of half-maximal effect
In short: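 qHTS cytotoxicity, 1536-well: 2500 cells/well, 5 hr settle, 24 hr compound at 37 C, CellTiter-Glo 30 min RT, luminescence read. Decrease in ATP = toxicity; AC50 via standard Hill equation. Positive control tetraoctylammonium bromide.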

[15] = Cell Viability - LYMP2-012 (AID 982)
[16] = Cell Viability - LYMP2-014 (AID 983); note: series mostly up to about 92 µM; nearly all actives have a fitted effect of over 50% in size
In short: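 2500 cells/well, 5 hr 37 C; cpd 24 hr 37 C, complete medium; CellTiter-Glo 30 min RT, luminescence; ATP loss = toxicity; AC50 via Hill eqn; tetraoctylammonium bromide positive control.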

[17] = Cell Viability - LYMP2-016 (AID 984)
In short: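 Acute toxicity in a Coriell human lymphoblastoid line is scored as loss of intracellular ATP over 24 h of treatment in complete medium. CellTiter-Glo signal is fitted across concentrations with the Hill equation to give AC50.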

[18] = Cell Viability - LYMP2-018 (AID 985); note: nearly all actives have a fitted effect of over 50% in size; note: potency is the fitted concentration of half-maximal effect
In short: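 2500 cells/well; 5 hr 37 C; cmpd 24 hr 37 C, complete medium; CellTiter-Glo 30 min RT; luminescence. Tetraoctylammonium bromide positive control. AC50 via Hill fit.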

[19] = Cell Viability - LYMP2-020 (AID 986)
In short: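 qHTS, 2500 cells/well; 5 hr then 24 hr compound exposure, 37 C; CellTiter-Glo luminescence after 30 min RT; ATP decrease taken as cytotoxicity; AC50 via Hill equation; tetraoctylammonium bromide positive control.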

[20] = Cell Viability - LYMP2-022 (AID 987); note: nearly all actives have a fitted effect of over 55% in size; note: potency is the fitted concentration of half-maximal effect
In short: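 Luminescent ATP read-out (CellTiter-Glo, 30 min, RT) after 24 hr, 37 C compound exposure of 2500 human lymphoblastoid cells/well in complete medium. Cytotoxicity taken as concentration-dependent ATP loss; AC50 from standard Hill equation.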

Compound | outcome [1] | outcome [2] | outcome [3] | outcome [4] | outcome [5] | outcome [6] | outcome [7] | outcome [8] | outcome [9] | outcome [10] | outcome [11] | outcome [12] | outcome [13] | Potency [14] | outcome [15] | outcome [16] | outcome [17] | Potency [18] | outcome [19] | Potency [20]
COP(=S)(OC)Oc1ccc(SC)c(C)c1 | inactive | inactive | inactive | inactive | inactive | inactive | inactive | inactive | inactive | inactive | inactive | inactive | inactive | inactive | inactive | inactive | inactive | inactive | inactive | inactive
CC(C)c1cccc(C(C)C)c1O | inactive | inactive | inactive | inactive | inactive | inactive | inactive | inactive |  | inactive | inactive | inactive | inactive | inactive | inactive | inactive | inactive | inactive | inactive | inactive
Nc1ccccc1 | inactive | inactive | inactive | inactive | inactive | inactive | inactive | inactive | inactive |  | inactive | inactive | inactive | inactive | inactive | inactive | inactive | inactive | inactive | inactive
C[C@]12CCC(=O)C=C1CC[C@@H]1[C@@H]2CC[C@@]2(C)[C@H]1CC[C@]2(C)O | inactive | inactive | inactive | inactive | inactive | inactive | inactive | inactive | inactive | inactive | inactive | inactive | inactive | inactive |  | inactive | inactive | inactive | inactive | inactive
CCCC(C)(COC(N)=O)COC(N)=O | inactive | inactive | inactive | inactive | inactive | inactive | inactive | inactive | inactive | inactive | inactive | inactive | inactive | inactive | inactive | inactive | inactive | inactive | inactive | inactive
NCCc1ccc(O)cc1 | inactive | inactive | inactive | inactive | inactive | inactive | inactive | inactive | inactive | inactive | inactive | inactive | inactive | inactive | inactive | inactive | inactive | inactive | inactive | inactive
Nc1ccccc1C(=O)O | inactive | inactive | inactive | inactive | inactive | inactive | inactive | inactive | inactive | inactive | inactive | inactive | inactive | inactive | inactive | inactive | inactive | inactive | inactive | inactive
Oc1ccc(Cl)cc1 | inactive | inactive | inactive | inactive | inactive | inactive | inactive | inactive | inactive | inactive | inactive | inactive | inactive | inactive | inactive | inactive | inactive | inactive | inactive | inactive
CCOC(=O)CC(SP(=S)(OC)OC)C(=O)OCC (configuration not stated) | inactive | inactive | inactive | inactive | inactive | inactive | inactive | inactive | inactive | inactive | inactive | inactive | inactive | inactive | inactive | inactive | inactive | inactive | inactive | inactive
O=C(O)CCCc1ccc(N(CCCl)CCCl)cc1 |  |  |  |  |  | inactive |  | inactive | inactive | inactive | inactive |  |  | 31.6 µM (active) |  |  |  | 31.6 µM (active) |  | 39.8 µM (active)
CCC(C)(C)c1ccc(O)cc1 | inactive | inactive | inactive | inactive | inactive | inactive | inactive | inactive | inactive | inactive | inactive | inactive | inactive | inactive | inactive | inactive | inactive | inactive | inactive | inactive
C[C@]12CCC(=O)C=C1CC[C@@H]1[C@@H]2CC[C@]2(C)C(=O)CC[C@@H]12 | inactive | inactive | inactive | inactive | inactive | inactive | inactive | inactive | inactive | inactive | inactive | inactive | inactive | inactive | inactive | inactive | inactive | inactive | inactive | inactive
CN1C[C@H](C(=O)N[C@]2(C)O[C@@]3(O)[C@@H]4CCCN4C(=O)[C@H](Cc4ccccc4)N3C2=O)C=C2c3cccc4[nH]cc(c34)C[C@H]21 | inactive | inactive | inactive |  | inactive |  | inactive | inactive | inactive | inactive | inactive | inactive | inactive |  |  | inactive |  | inactive | inactive | 
CC(C)NC(C)C | inactive | inactive | inactive | inactive | inactive | inactive | inactive | inactive | inactive | inactive | inactive | inactive | inactive | inactive | inactive | inactive | inactive | inactive | inactive | inactive
C[C@]1(O)CC[C@H]2[C@@H]3CCC4=CC(=O)CC[C@]4(C)[C@@]3(F)[C@@H](O)C[C@@]21C | inactive | inactive | inactive | inactive | inactive | inactive | inactive | inactive | inactive | inactive | inactive | inactive | inactive | inactive | inactive | inactive | inactive | inactive | inactive | inactive
COc1cc(OC)c(OC)cc1C=O | inactive | inactive | inactive | inactive | inactive | inactive | inactive | inactive | inactive | inactive | inactive | inactive | inactive | inactive | inactive | inactive | inactive | inactive | inactive | inactive
COC(=O)C(c1ccccc1)C1CCCCN1 (configuration not stated) | inactive | inactive | inactive |  | inactive | inactive | inactive | inactive | inactive | inactive | inactive | inactive | inactive | inactive | inactive | inactive | inactive | inactive | inactive | 
Clc1ccc(C(c2ccc(Cl)cc2)C(Cl)(Cl)Cl)cc1 | inactive | inactive | inactive | inactive | inactive | inactive | inactive | inactive | inactive | inactive | inactive | inactive | inactive | inactive | inactive | inactive | inactive | inactive | inactive | inactive
O=P1(N(CCCl)CCCl)NCCCO1 (configuration not stated) | inactive | inactive | inactive | inactive | inactive | inactive | inactive | inactive | inactive | inactive | inactive | inactive | inactive | inactive | inactive | inactive | inactive | inactive | inactive | inactive
